The list is not random: actives were taken first. Their share in the collection is about 3.4%.
FBW7 activator: human FBW7 E3 ligase activation, primary screen | AID 1259310 | AlphaScreen FBW7–phospho-cyclin E peptide binding, activator screen | normalized activity (activation), % at 26.1 µM | 650,000 tested, 0.13% active; in the data active = normalized activity above about 1.9%;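 also: purified mutant Fbw7 with reduced substrate affinity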
GPR151 ag: activates the human receptor GPR151. Q8TDV0. PathHunter beta-arrestin GPR151 cells, luminescence. activation, % at 11.2 µM. 650,000 tested, 1% active. AID 1508602; in the data active = activation above about 4.9%
Target sequence (Q8TDV0 whole entry, looked up): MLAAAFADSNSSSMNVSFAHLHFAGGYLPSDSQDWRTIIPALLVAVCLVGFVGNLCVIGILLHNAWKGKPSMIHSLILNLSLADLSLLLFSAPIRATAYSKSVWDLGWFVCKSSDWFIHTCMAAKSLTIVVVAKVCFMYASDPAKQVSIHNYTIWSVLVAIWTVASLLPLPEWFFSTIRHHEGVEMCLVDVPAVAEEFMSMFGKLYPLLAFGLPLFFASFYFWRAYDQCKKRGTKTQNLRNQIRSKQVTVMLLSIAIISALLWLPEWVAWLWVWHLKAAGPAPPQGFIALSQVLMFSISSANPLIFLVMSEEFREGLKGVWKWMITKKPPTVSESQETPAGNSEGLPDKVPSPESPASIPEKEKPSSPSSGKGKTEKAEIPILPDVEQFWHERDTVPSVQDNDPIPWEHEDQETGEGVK
TEAD-YAP block: TEAD-YAP interaction inhibition; HEK-TIYL cells, TEAD-Gal4/YAP UAS-luciferase luminescence; inhibition, % at 9.12 µM; 640,000 tested, 1.4% active; AID 1259422; in the data active = inhibition above about 32%
MITF primary: inhibitors of human MITF | 650,000 tested, 0.91% active | inhibition, % at 2.6 µM | O75030 | AlphaScreen MITF homodimerization, bead proximity signal; in the data active = inhibition above about 50%
Of the large screens only hits and unclear results are named; the others gave an inactive call.

O=C1N/C(=C/c2cccc(F)c2)C(=O)N1Cc1ccc(Br)cc1	TEAD-YAP block 55
COc1cc(Nc2nccn3c(-c4ccc(F)c(Cl)c4)cnc23)cc(OC)c1OC	TEAD-YAP block 53
CN1CCN(C(c2ccc(F)cc2)c2nnnn2C2CCCC2)CC1 (configuration not stated)	none
COc1cccc(C(=O)N2CC(=O)Nc3ccccc32)c1	TEAD-YAP block 42.3
c1ccc(NNc2nc3ccccc3s2)cc1	TEAD-YAP block 35.8
Cc1cccc(N2CCN(C(=O)c3c(-c4ccccc4)noc3C)CC2)c1C	TEAD-YAP block 53
Nc1ncn([C@@H]2O[C@H](CO)[C@@H](O)[C@H]2O)c(=O)n1	TEAD-YAP block 83.3
CCC(=O)N1c2ccccc2NC2=C(C(=O)CCC2)C1c1ccc(SC)cc1 (configuration not stated)	none
CN1CCC(=NNC(=O)c2ccccc2)CC1	none
C=CCN1C(=O)C2(NC(=O)c3ccccc3N2)c2ccccc21 (configuration not stated)	TEAD-YAP block 65.6
CC1=C(C#N)C(=O)NC(=O)/C1=C\c1ccc(-c2ccc(C(=O)O)c(Cl)c2)o1	MITF primary 58
CCCCOc1ccc(C(=O)N/C(=C\c2ccc(OC)cc2)C(=O)NCCc2c(C)[nH]c3ccccc23)cc1	none
Cc1ccc(C2=NN(C(=O)CCC(=O)O)C(c3ccccc3F)C2)cc1 (configuration not stated)	none
Cc1ccc(-c2cc3c(nn2)-c2ccccc2C3=O)cc1	TEAD-YAP block 81
CCCOC(=O)C1=C(C)N(CC)C(=O)NC1c1ccccc1[N+](=O)[O-] (configuration not stated)	FBW7 activator 2.5
CC(C)(C)C(=O)COC(=O)c1cccc(S(=O)(=O)N2CCCC2)c1	none
O=C(Nc1ccc(O)cc1)c1ccc([N+](=O)[O-])cc1	TEAD-YAP block 55
O=C(N/N=C/c1cccnc1)c1ccc(Br)o1	none
Cc1cc(-c2cncnc2C2CCN(CC(N)=O)CC2)on1	none
COc1ccc(C=Nc2ccc(C(N)=O)cc2)cc1OC	none
Cc1nc2ccc3nc(NC(=O)c4ccco4)sc3c2s1	FBW7 activator 26
COc1cc(C(Nc2ccccn2)c2ccc3cccnc3c2O)cc(Br)c1OC (configuration not stated)	TEAD-YAP block 76
CCNc1nc(NCCN(C(C)C)C(C)C)c2ncn(-c3ccsc3)c2n1	none
c1ccc(Nc2nc(NCCN3CCOCC3)c3ncn(-c4ccsc4)c3n2)cc1	TEAD-YAP block 54.6
Nc1ccc(Cl)c(NC(=O)c2ccc(Cl)cc2Cl)c1	TEAD-YAP block 87.4
CCCOC(=O)c1ccc(OC(=O)c2ccc([N+](=O)[O-])cc2[N+](=O)[O-])cc1	none
Clc1cccc(-c2cnc3ccc(NC4CCOCC4)nn23)c1	TEAD-YAP block 34
O=C1C(=O)N(Cc2ccc(Br)cc2)c2ccc([N+](=O)[O-])cc21	TEAD-YAP block 33
Cc1cccc(N2CCN(C(=O)CN3C(=S)NC(C)(C)CC3C)CC2C)c1 (configuration not stated)	none
Cc1cc2c(cc1C)-c1nc3ccccc3cc1C2	TEAD-YAP block 54
COc1ccc(C(=O)Nn2c(SCC(=O)N3CCN(c4ccccc4)CC3)nc3ccccc3c2=O)cc1	TEAD-YAP block 77
O=C(Cc1ccc2c(c1)OCO2)Nc1cc(Nc2ccccc2-c2ncn[nH]2)c(F)cn1	TEAD-YAP block 54.0
CC(=O)Nc1ccc(Nc2nc(-c3ccc(N4CCOCC4)nc3)nc3c2ncn3-c2ccsc2)cc1	TEAD-YAP block 43
CN(C)c1ccc(Nc2nc(N3CCOCC3)c3ccccc3n2)cc1	TEAD-YAP block 42
CCOCCCNC(=O)C(=O)Nc1cccc(C)c1C	none
CCCNC(=O)c1ccc2c(c1)nc(C)n2-c1ccc(F)cc1F	none
COc1ccc(S(=O)(=O)Nc2cc(S(N)(=O)=O)ccc2C)cc1	none
CC(=O)c1cccc(-c2nc(NCCc3ccc(O)cc3)c3ncn(-c4ccsc4)c3n2)c1	TEAD-YAP block 82
COc1ccc(C(=O)c2ccc(N(C)C)cc2)c(OC)c1	TEAD-YAP block 55
CC[n+]1c(/C=C2\C=Cc3cc(C)ccc3N2C)sc(C)c1C	TEAD-YAP block 61
COc1ccccc1C(=O)Nc1ccnn1C1CCN(C(C)Cc2ccccc2F)CC1 (configuration not stated)	none
O=C(CN1C(=O)/C(=c2/sc3nc4ccccc4n3c2=O)c2ccccc21)Nc1ccc(F)cc1	none
O=C(c1cc2ccccc2o1)c1cnc2ccccn12	TEAD-YAP block 40
CC1CCCCN1CCCNc1nc2ccccc2c2nc(-c3ccncc3)nn12 (configuration not stated)	TEAD-YAP block 80
Nc1nc2cc3c(cc2cc1C(=O)Nc1ccccc1)OCO3	TEAD-YAP block 42
CC(=O)c1c(C)[nH]c(C(=O)N2CCN(c3cc(Cl)ccc3C)CC2)c1C	none
Oc1ccc(-c2cn3ccccc3n2)cc1O	none
Cc1cc2nn(-c3ccccc3)nc2cc1NC(=O)C(C)C	none
Cc1cccc(N2C(=O)/C(=C/c3cc4c(cc3[N+](=O)[O-])OCO4)C(=O)NC2=S)c1	none
CCOC(=O)c1c(NC(=O)c2ccc([N+](=O)[O-])cc2)sc(C(N)=O)c1C	none
COc1cc2sc(=NC(=O)c3cccs3)n(C)c2cc1OC	none
O=C(O)c1cccc(COc2ccc(CO)cc2)c1	TEAD-YAP block 79
CCOC(=O)C1=C(N)n2c(s/c(=C/c3cccs3)c2=O)=C(C(=O)OCC)C1c1cccs1 (configuration not stated)	TEAD-YAP block 40.7
O=C(c1ccccc1)N1CCN(C(=O)c2cccc(F)c2)CC1	none
CC(=O)Nc1ccc(Nc2nc(-c3ccc(C(N)=O)cc3)nc3c2ncn3C(C)C)cc1	none
Cc1ccc(-c2ncn(-c3ccc(Nc4nccc(-c5ccc(S(C)(=O)=O)c(N6CCCC(O)C6)c5)n4)cc3)n2)cn1 (configuration not stated)	TEAD-YAP block 38.2
COc1ccc2ccccc2c1/C=C1/C(=O)NC(=O)N(Cc2ccco2)C1=O	MITF primary 76
COc1ccc(N/C(=N\c2nc(C)cc(C)n2)NC(=O)c2ccccc2)c(OC)c1	none
Cc1cccc(C(=O)Nc2sc3c(c2C(=O)O)CCCC3)c1	TEAD-YAP block 70
O=c1[nH]c2ccc([N+](=O)[O-])cc2c2ccccc12	none
O=C(NC1CC1)c1ccc(-c2nc(NCCO)c3ncn(C4CCCCC4)c3n2)cc1	none
COc1cc2ccccc2cc1C(=O)N/N=C\c1ccc([N+](=O)[O-])cc1	none
Cc1ccc(CCNC(=O)CNC(=S)N(Cc2cccs2)C2CCCCC2)cc1	none
O=C1Nc2ccc(S(=O)(=O)Nc3cc(Cl)c(O)c4ccccc34)c3cccc1c23	none
CCS(=O)(=O)c1ncc(Cl)c(C(=O)Nc2ccccc2C(F)(F)F)n1	TEAD-YAP block 35
O=C(CNCc1cccnc1)Nc1ccccc1	none
COc1ccc(C2Oc3c(cccc3OC)C=C2[N+](=O)[O-])cc1OC (configuration not stated)	TEAD-YAP block 43
COC(=O)c1ccccc1C(=O)N1CCN(c2nc3ccc(SC)cc3s2)CC1	TEAD-YAP block 47
O=S(=O)(c1ccc2c(c1)N=Cc1c(nc3sccn13)O2)N1CCOCC1	none

Source: PubChem (The Scripps Research Institute Molecular Screening Center)
